KB-3-1 cytotox = kills parental KB-3-1 adenocarcinoma cells | AID 1347075 | 400,000 tested, 1.4% active | Potency, µM (titrated, usually from 46.1 µM), hits mostly cytotoxic | KB-3-1 viability, CellTiter-Glo ATP luminescence, 72 h; note: nearly all actives have a fitted effect of over 60% in size
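Viability of parental KB-3-1 cells, measured by CellTiter-Glo luminescence, followed a 72 h incubation at 37 °C with pinned compounds in phenol-red-free DMEM containing 10% FBS.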
HT1080NT lethal = kills 2HG-producing HT-1080-NT fibrosarcoma cells; HT-1080-NT fibrosarcoma viability, CellTiter-Glo ATP luminescence, 48 h; Potency, µM (series often up to 46.1 µM), for the others: top-dose activity, negative = less viability, most hits filed as cytotoxic; 360,000 tested, 1.6% active;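 note: NT is the 2HG producing partner of a matched IDH1 knockdown line; 0% = DMSO-treated cells and -100% = media-only wells without cells; nearly all actives have a fitted effect of over 55% in size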
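Fibrosarcoma NT cells, 750 per well in 5% FBS RPMI, were exposed to compound for 48 hours. Viability: CellTiter-Glo luminescence.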
DT40 TDP1 CPT = DT40-hTDP1 cell growth loss with CPT | chicken DT40 Tdp1-/-;hTDP1 cells + 20 nM CPT, ATP luminescence, 48 h | Potency, µM (highest dose often 46.2 µM), for inactives: at the top dose activity change, negative = growth inhibition, actives largely listed as inhibitors | 420,000 tested, 12% active; note: nearly all actives have a fitted effect of over 55% in size
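Chicken DT40 Tdp1-/- cells complemented with human TDP1, 400 cells/well, exposed to compounds plus 20 nM camptothecin for at least 48 h at 37 C; viability read as ATP content by CellTiter-Glo luminescence.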
TDP1 cell noCPT = qHTS for Inhibitors of human tyrosyl-DNA phosphodiesterase 1 (TDP1): qHTS in cells in absence of CPT | DT40 Tdp1-/- hTDP1 cells, no CPT, ATP luminescence, 48 h | Potency, µM (doses to about 46.2 µM), for inactives: at the top dose activity change, negative = growth inhibition, hits mostly inhibitors | 420,000 tested, 15% active | AID 686978, 2013; note: nearly all actives have a fitted effect of over 55% in size
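Chicken DT40 Tdp1-/- cells complemented with human TDP1, screened without camptothecin (DMSO vehicle only), 400 cells/well. Compounds pin-transferred, cells incubated at 37 °C for at least 48 hr. Growth read as ATP-dependent luminescence (CellTiter-Glo, 30 min at RT).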
KB-V1 cytotox = KB-V1 MDR subline cytotoxicity | KB-V1 MDR cells viability, CellTiter-Glo, 72 h | Potency, µM (titrated, usually from 46.1 µM), actives largely listed as cytotoxic | 400,000 tested, 3.4% active | AID 1347076; note: nearly all actives have a fitted effect of over 60% in size
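Cytotoxicity toward P-gp-expressing KB-V1 cells was determined as loss of CellTiter-Glo luminescence after 72 h at 37 degrees C. Compounds were tested in quantitative HTS format across a concentration range, with curves fitted to normalized data.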
HT1080 IDH1KD tx = toxicity to HT-1080 IDH1 knockdown cells (counter line); HT-1080 IDH1 knockdown viability, ATP luminescence, 48 h; Potency, µM (doses to about 46.1 µM), without a hit: at the highest dose activity, negative = toxicity, hits mostly cytotoxic; 360,000 tested, 2% active;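 note: 0% = DMSO wells and -100% = cell-free medium wells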
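Luminescent ATP read-out (CellTiter-Glo, 10 min at room temperature) after 48 h compound exposure at 37 °C gave viability of IDH1-knockdown HT-1080 cells. Activity was normalised to DMSO and cell-free wells, then fitted as concentration-response curves.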
Active calls of the source: *; i = inactive; ? = inconclusive; nt = not tested or not shown; [ ] = dose if it differs, or a comment. The list is not random: actives were taken first. Their share in the collection is about 19%. Calls come from the whole dose curve; as a rule, active = well fitted curve in the direction sought with a large enough effect; inconclusive = small, poorly fitted or top-dose-only effect, or another doubt; inactive = no such curve, though single readings can be large; an effect the other way counts as inactive or inconclusive. Unless noted, % is set by controls: 0 for no effect and ±100 for the full control effect; potency is the fitted concentration of half-maximal effect.

SMILES	KB-3-1 cytotox	HT1080NT lethal	DT40 TDP1 CPT	TDP1 cell noCPT	KB-V1 cytotox	HT1080 IDH1KD tx
COc1cc(/C=C/C(=O)c2c(O)n(CCc3ccccc3)c(=O)[nH]c2=O)ccc1O	i	?	13µM*	10µM*	i	12µM*
CCOC(=O)C1(CCc2ccccc2)CCN(CC(O)CO)CC1 (stereo not given)	i	-10%	-10%	-23%	i	-7%
CCn1cc(CN(C)S(=O)(=O)c2ccc3ccccc3c2)c(C)n1	i	-5%	5.2µM*	5.8µM*	?	-8%
Cc1ccc(CC(=O)N2CCN(C)CC2)cc1	i	2%	1%	16%	i	-2%
CC(C(=O)OC1CC2CCC(C1)N2C)c1ccc(Br)cc1 (stereo not given)	nt	nt	21µM*	16µM*	nt	nt
Cc1ccc(C)c(S(=O)(=O)c2nnn3c2nc(N2CCCC2)c2sccc23)c1	i	nt	16µM*	?	i	nt
CCOC(=O)c1c(-n2c(C)cc(/C=C3/C(=O)NC(=O)N(CC)C3=O)c2C)sc2c1CCCC2	i	-1%	16µM*	?	?	6%
Cc1cc(C)cc(OCCOc2cccc(C=C3C(=O)NC(=O)NC3=O)c2)c1	?	-3%	18µM*	?	?	-11%
CCOc1ccccc1N(CC(=O)NCCc1ccc(OC)cc1)S(=O)(=O)c1ccc(C)cc1	?	-1%	10µM*	8.2µM*	?	2%
CC(=O)c1cn(CC(=O)NCCc2c[nH]c3ccccc23)c2ccccc12	?	-5%	16µM*	23µM*	15µM*	-12%
COc1ccc(-c2coc3cc(OC(=O)N4CCOCC4)ccc3c2=O)cc1	i	23%	13µM*	18µM*	?	-5%
C=C(COC(C)=O)CC1CC(O)[C@]2(C)OC3CC4OC5C[C@]6(C)O[C@]7(C)CCC8OC9C[C@]%10(C)OC%11C(C)=CC(=O)OC%11CC%10OC9C[C@@H](C)C8OC7CC6O[C@]5(C)C/C=C\C4OC3CC2O1 (stereo not given in full)	i	-27%	23µM*	?	?	-15%
COc1ccc(-c2ccc3c(c2)CN(C(=O)CCc2ccccc2)Cc2cnnn2-3)cc1	?	?	?	?	i	?
COc1ccc2c(c1)CC1(CN2C)C(=O)NC(=O)N(CCc2ccccc2)C1=O (stereo not given)	i	4%	?	5.8µM*	?	1%
Cc1cc(-n2c(/C=C/c3cccs3)nc3ccccc3c2=O)ccc1Br	i	nt	15µM*	23µM*	i	nt
CCNC(C)Cc1cccc(C(F)(F)F)c1 (stereo not given)	nt	nt	2%	-15%	nt	nt
O=C(O)C1(Br)CC12c1ccccc1-c1ccccc12 (stereo not given)	i	11%	15%	3%	i	20%
S=C(NCCc1ccccc1)N1Cc2ccc(Br)cc2-n2nncc2C1	?	?	?	?	i	?
C=C1C2[C@H](OC(C)=O)[C@@H]3CC(=O)[C@]4(C)OC[C@@]3(C)[C@@]4(O)[C@@H](OC(C)=O)[C@H](OC(C)=O)[C@@]2(COC(=O)c2ccccc2)[C@@H](OC(C)=O)C[C@@H]1O (stereo not given in full)	?	-4%	?	?	i	-15%
C[C@H]1C[C@H]2[C@@H]3CCC4=CC(=O)C=C[C@]4(C)[C@@]3(F)[C@@H](O)C[C@]2(C)[C@@]1(O)C(=O)CCl	nt	nt	-97%	0.053µM*	nt	nt
CC1(C)C(O)CC(O)[C@]2(C)C1CC(=O)[C@]1(C)C2CC[C@@]2(C)C(c3ccoc3)OC(=O)C3OC321 (stereo not given in full)	nt	nt	?	-8%	nt	nt
C[C@H]1CN([C@@H](C)CO)C(=O)c2cc(NC(=O)Nc3cccc4ccccc34)ccc2O[C@@H]1CN(C)Cc1ccc(-c2ccccc2)cc1	i	-30%	23µM*	16µM*	?	-1%
CCCCCCCSc1cc(OC)c(CCNC)cc1OC	?	23µM*	?	15µM*	18µM*	-11%[9.24 µM]
COC(=O)[C@@]1(Sc2ccc(C)cc2)CC(=O)N(P(=O)(OC)OC)[C@@H]1c1ccccc1	i	9%	?	?	i	-1%
COc1ccc(NC(=O)CCn2cc(C)c3ccccc32)cc1	i	1%	-23%	?	i	-3%
SMILES	KB-3-1 cytotox	HT1080NT lethal	DT40 TDP1 CPT	TDP1 cell noCPT	KB-V1 cytotox	HT1080 IDH1KD tx
CCCC[C@H]1C(=O)O[C@H](C)[C@H](NC(=O)c2cccc(NC=O)c2OC)C(=O)O[C@@H](C)[C@@H]1OC(=O)CC(C)C	nt	nt	?	6.7µM*	nt	nt
O=c1[nH]c(Cl)ccc1CN1CCOCC1	i	2%	-2%	6%	?	20%
O=C(c1ccc(Cl)cc1)C1CCCN(Cc2ccc3nonc3c2)C1 (stereo not given)	i	-3%	16µM*	?	i	-16%
CCc1nnc(NS(=O)(=O)c2ccc(N=Cc3c(O)n(-c4ccc(Cl)cc4)c(=O)[nH]c3=O)cc2)s1	i	7%	?	?	i	?
COc1ccc(CCNC(=O)c2ccc3c(c2)N=C(C)c2cc(C)ccc2S3)cc1OC	i	nt	?	15µM*	i	nt
O=C1NC(=O)C(=Cc2ccc3ccccc3c2)C(=O)N1	i	2%	7%	-2%	i	1%
NC(Cc1ccc(F)cc1)c1csc(Nc2cnccn2)n1 (stereo not given)	i	?	?	?	i	-13%
CC(C)CC[C@@H](O)[C@](C)(O)C1CC[C@@]2(O)C3=CC(=O)[C@@H]4C[C@@H](O)[C@@H](O)C[C@]4(C)C3CC[C@]12C (stereo not given in full)	i	?	-5%	-11%	i	9%
